Results with a measured potency or affinity are listed apart. Calls of active or inactive are those of the source.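 Rule for the calls: active = fluorescent signal decreased by at least 40%; inconclusive = no clear call, values can overlap the other calls; inactive = the rest, including activity opposite to the expected direction.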
Assay: fibronectin fibrillogenesis inhibitors in fibroblasts, dose response, AH1F cells, Alexa488-fibronectin fluorescence, cherry-pick, set 2 (AID 1117283);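 note: AH1F fibroblasts given Alexa488-labelled fibronectin at 24 nM final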
Details: Alexa488-fibronectin deposition fluorescence, overnight; series mostly up to 35 µM

Row | SMILES | outcome
1 | Cc1ccccc1S(=O)(=O)N1CC[C@H]2[C@H](CO)Nc3ccc(-c4ccc(C#N)cc4)cc3[C@H]21 | inactive
2 | CO[C@@H]1CN(C)C(=O)c2cc(NC(=O)Nc3ccc(Cl)c(Cl)c3)ccc2OC[C@@H](C)NC[C@@H]1C | inactive
3 | C[C@@H]1CN([C@@H](C)CO)C(=O)c2cc(-c3ccccc3)cnc2O[C@H]1CN(C)C(=O)c1cccc(F)c1 | inactive
4 | CO[C@@H]1CN(C)C(=O)c2ccc(NC(=O)Nc3ccc(Cl)c(Cl)c3)cc2OC[C@@H](C)NC[C@@H]1C | inactive
5 | C[C@H]1CN([C@@H](C)CO)C(=O)c2cc(NC(=O)CCCN(C)C)ccc2O[C@H]1CN(C)Cc1ccc(-c2ccccc2)cc1 | inactive
6 | O=S(=O)(c1cccc(F)c1)N1CC[C@H]2[C@H](CO)Nc3ccc(-c4cccc(F)c4)cc3[C@H]21 | inactive
7 | C[C@H](CO)N1C[C@H](C)[C@@H](CN(C)Cc2ccc(-c3ccccc3)cc2)Oc2ccc(NC(=O)C3CCCCC3)cc2C1=O | inactive
8 | N#C[C@@H]1[C@H](c2ccccc2C2=CCCCC2)[C@H](CO)N1S(=O)(=O)c1ccccc1 | inactive
9 | CN1c2ccc(-c3ccccc3)cc2[C@H]2[C@H](CCN2C(=O)CN2CCOCC2)[C@H]1CO | inactive
10 | C[C@@H]1CN([C@H](C)CO)C(=O)c2cc(NC(=O)CCCN(C)C)ccc2O[C@H]1CN(C)Cc1ccc(-c2ccccc2)cc1 | inactive
11 | C[C@@H]1CN([C@H](C)CO)C(=O)c2cc(-c3ccccc3)cnc2O[C@H]1CN(C)C(=O)c1cccc(F)c1 | inactive
12 | N#Cc1ccc(-c2ccc3c(c2)[C@H]2[C@H](CCN2S(=O)(=O)c2cccc(F)c2)[C@H](CO)N3)cc1 | inactive
13 | C[C@H]1CN([C@@H](C)CO)C(=O)c2cc(-c3ccccc3)cnc2O[C@@H]1CN(C)C(=O)c1cccc(F)c1 | inactive
14 | N#C[C@@H]1[C@@H](c2ccccc2C2=CCCCC2)[C@@H](CO)N1S(=O)(=O)c1ccccc1 | inactive
15 | NC(=O)C1=C[C@H](c2coc3ccccc3c2=O)C[C@H](OCCCCO)O1 | inactive
16 | Cn1cc([N+](=O)[O-])c(C(=O)Nc2cc(Oc3ccccc3)cc([N+](=O)[O-])c2)n1 | inactive
17 | CN(C)C(=O)c1ccc(-c2ccc3c(c2)[C@H]2[C@H](CCN2C(=O)c2ccc(F)cc2)[C@@H](CO)N3C)cc1 | inactive

Row | SMILES | outcome
18 | CSc1ccccc1C(=O)C1CCCN(C(=O)CCc2cccnc2)C1 (centres undefined) | inactive
19 | O=C(Nc1ccccc1F)N1C[C@@H]2[C@H](c3ccccc31)[C@@H](CO)N2C(=O)C1CC1 | inactive
20 | CO[C@H]1CN(C)C(=O)c2cc(NC(=O)Nc3ccc(Cl)c(Cl)c3)ccc2OC[C@H](C)NC[C@@H]1C | inactive
21 | C[C@H](O)C#Cc1ccc2c(c1)O[C@H](CN(C)C)[C@H](C)CN([C@@H](C)CO)S2(=O)=O | inactive
22 | CC(C)(C)[S@@](=O)N1Cc2cc(C(=O)NCc3ccccc3F)nc(-c3cccc(-c4cncnc4)c3)c2[C@H]1CCO | inactive
23 | N#C[C@H]1[C@@H](c2ccccc2C2=CCCCC2)[C@@H](CO)N1S(=O)(=O)c1ccccc1 | inactive
24 | CO[C@H]1CN(C)C(=O)c2ccc(NC(=O)c3ccc(-c4ccccc4)cc3)cc2OC[C@@H](C)NC[C@H]1C | inactive
25 | CO[C@H]1CN(C)C(=O)c2cc(NC(=O)Nc3ccc(Cl)c(Cl)c3)ccc2OC[C@H](C)NC[C@H]1C | inactive
26 | O=S(=O)(c1ccccc1F)N1CC[C@@H]2[C@H]1c1cc(-c3cccc(F)c3)ccc1N[C@@H]2CO | inactive
27 | COC(=O)C[C@@H]1CC[C@@H]2[C@H](COc3ccc(NC(=O)Cc4cccs4)cc3C(=O)N2C)O1 | inactive
28 | COc1ccc(S(=O)(=O)N2CCCCC2c2cc(C(=O)Nc3ccc4c(c3)OCO4)no2)cc1 (centres undefined) | inactive
29 | O=C(Nc1nc(-c2ccncc2)cs1)C1COc2ccccc2O1 (centres undefined) | inactive
30 | N#Cc1ccc(-c2ccc3c(c2)[C@@H]2[C@@H](CCN2S(=O)(=O)c2ccccc2F)[C@H](CO)N3)cc1 | inactive
31 | CC(C)NC(=O)N(C)C[C@H]1Oc2ccc(NC(=O)CCN3CCOCC3)cc2C(=O)N([C@H](C)CO)C[C@@H]1C | inactive
32 | CCC(C)(C)NC(=O)C(OC(=O)c1ccco1)c1ccccc1OC (centres undefined) | inactive
33 | C[C@H](CO)N1C[C@H](C)[C@H](CN(C)C(=O)c2cccc(F)c2)Oc2ncc(-c3ccccc3)cc2C1=O | inactive
34 | CN1c2ccc(-c3ccccc3)cc2[C@@H]2[C@@H](CCN2C(=O)CN2CCOCC2)[C@@H]1CO | inactive

— PubChem BioAssay AID1117283 (Broad Institute, 2014)
